Screening results (PubChem BioAssay)
In the library only some 1.3% were active in any assay of this set; here they are far more common.
PrPC surface inh = inhibitors of human cell surface prion protein PrPC, primary screen, cell-based, TR-FRET. Major prion protein (Homo sapiens), P04156. TR-FRET read-out. inhibition, % at 13.8 µM. 370,000 tested, 0.43% active. AID 720596, 2013; in the data active = inhibition above about 24%; also: 0% = median of the test wells and 100% = reference compound wells
CCHFV vOTU inh = CCHFV vOTU protease inhibitors, primary screen, biochemical, Pep-AMC substrate, fluorescence; inhibition, % at 11.5 µM; 370,000 tested, 0.55% active; in the data active = inhibition above about 30%; also: 0% = vehicle wells with enzyme and 100% = no enzyme wells
3CLpro inhibitor = SARS-CoV 3CLpro protease inhibitors, primary screen, biochemical, quenched FRET | recombinant SARS-CoV 3CLpro, quenched FRET peptide cleavage | inhibition, % at 6 µM | 290,000 tested, 0.14% active; in the data active = inhibition above about 12%
PrP 5UTR inh = inhibition of PrP 5' UTR reporter expression. cell-based PrP 5' UTR mRNA reporter, plate reader. inhibition, % (concentration not given with the values). 340,000 tested, 0.35% active; in the data active = inhibition above about 52%; also: 0 = median of the neutral control wells
PrPC confirm = confirmation of inhibitors of cell surface human prion protein, confirmation, cell-based, TR-FRET. shares compounds with PrPC surface inh. cell surface PrPC level. inhibition, % at 13.8 µM. 1,500 tested, 65% active; in the data active = inhibition above about 25%
LD9 cytotox = cytotoxicity in LD9 cells, cytotoxicity control for cell surface PrPc inhibitor project, cell-based, luminescence, high throughput. shares compounds with PrPC surface inh. luminescence viability. inhibition, % at 13.8 µM. 1,500 tested, 29% active; in the data active = inhibition above about 9.5%
Numbers without * were called inactive; · = no result given.

SMILES | PrPC surface inh | CCHFV vOTU inh | 3CLpro inhibitor | PrP 5UTR inh | PrPC confirm | LD9 cytotox
O=C(Nc1ccccc1)C1=C(c2ccccc2)S(=O)(=O)CCS1(=O)=O | 33* | 6 | 1 | -8 | 0 | 70*
CC(=O)NC(c1ccc(Cl)cc1)c1ccc2cccnc2c1O (stereo unspecified) | 40* | -10 | · | 28 | 35* | 33*
O=C(C1=C(O)C(=O)N(CCN2CCOCC2)C1c1cccc(Br)c1)c1cc2ccccc2o1 (stereo unspecified) | 75* | 20 | 3 | -15 | 130* | 1
Cc1cc(NC(=O)CSc2nc(C3CCCCC3)nc3ccccc23)no1 | 14 | 2 | -10 | -19 | · | ·
COc1cc(/C=C2\C(=O)N(c3cccc(C(=O)O)c3)N=C2C)ccc1OCc1ccccc1 | 5 | -1 | · | · | · | ·
COc1cc(OC)c(NC(=O)C2CC(=O)N(c3ccc4c(c3)OCCO4)C2)cc1Cl (stereo unspecified) | 6 | 14 | · | -13 | · | ·
C=CCNC(=S)Nc1ccc2nsnc2c1 | -16 | -15 | -2 | -31 | · | ·
O=C(Nc1ccc2c(c1)OCO2)c1ccc2sc([C@@H]3O[C@H](CO)[C@@H](O)[C@H]3O)nc2c1 | 25* | 14 | · | · | 21 | 5
C/C(=N\NC(=O)c1ccc(CN2CCc3ccccc3C2)cc1)c1ccccc1O | -5 | 9 | 2 | -39 | · | ·
CC(=O)N1CCCc2cc(S(=O)(=O)N3CCCC(C(=O)N4CCN(c5cc(C)ccc5C)CC4)C3)ccc21 (stereo unspecified) | 25* | 10 | 6 | 12 | 21 | 9.3*
CC(C)N1CCc2c(sc(NC(=O)C3CCCCC3)c2C(N)=O)C1 | 32* | 17 | 8 | -19 | 8 | 3
COc1ccc(C(=O)c2ccccc2)cc1Br | -4 | 1 | 2 | -15 | · | ·
CCOC(=O)[C@H]1[C@H]2COc3ccc(Cl)cc3[C@@H]2N2C(=O)CN(Cc3ccco3)C(=O)[C@@]12C | 2 | 7 | · | -3 | · | ·
Cc1ccc(Nc2ccc(C(=O)NCCc3ccccc3)cn2)cc1 | 11 | -1 | 2 | -31 | · | ·
O=C(C1=C(O)C(=O)N(CCN2CCOCC2)C1c1cccc([N+](=O)[O-])c1)c1cc2ccccc2o1 (stereo unspecified) | 4 | 5 | · | · | · | ·
CCOc1ccc(NC(=O)C(=O)NCc2ccncc2)cc1 | 8 | -7 | 2 | -24 | · | ·
Cn1cnc([N+](=O)[O-])c1S(=O)(=O)c1ccc(Cl)cc1 | 37* | 1 | 4 | -20 | 0 | 91*
COC(=O)Cn1c(=NC(=O)c2ccc(S(=O)(=O)N3CCOCC3)cc2)sc2cc(S(N)(=O)=O)ccc21 | 4 | -7 | -1 | -15 | · | ·
Cc1ccc(NC(=O)c2c(C(F)(F)F)nn(C)c2SCc2cccc(C(F)(F)F)c2)cc1C | 30* | 22 | -8 | -12 | 25* | 9.4*
O=C(Nc1ccccc1F)c1ccc(Cn2cc(Cl)cn2)cc1 | 6 | -5 | -1 | -25 | · | ·
O=C(Nc1cccc(-c2nc3ccccc3[nH]2)c1)c1cccc(NC(=O)c2ccco2)c1 | 37* | 0 | -3 | -11 | -6 | 18*
Cc1ccc(S(=O)(=O)N2[C@@H](c3ccccc3)C(C(=O)O)=CC[C@H]2c2ccc(Cl)c(Cl)c2)cc1 | 0 | 14 | · | -14 | · | ·
CCCCNC(=O)C[C@@H]1C[C@@]2(C(=O)OCC)CCCC=C2N(Cc2ccc(Cl)cc2Cl)C1=O | 11 | 13 | · | · | · | ·
Nc1nc2ccc(Cl)cc2cc1C(=O)NCc1ccccc1Br | 49* | -15 | · | · | 81* | -2
COc1cn(-c2ccccc2)nc1C(=O)NCc1ccccc1 | 7 | -3 | 2 | -4 | · | ·
SMILES | PrPC surface inh | CCHFV vOTU inh | 3CLpro inhibitor | PrP 5UTR inh | PrPC confirm | LD9 cytotox
COc1cc2c(cc1OC)C(c1ccc(C)cc1)NC(=O)C2 (stereo unspecified) | 2 | 2 | -4 | -83 | · | ·
CC(=O)Nc1ccc(NS(=O)(=O)c2cc(Cl)ccc2Cl)cc1 | 5 | 25 | -2 | -19 | · | ·
Cc1ccc(Cl)cc1NC(=O)c1ccc(Cn2cc(Cl)cn2)cc1 | 27* | 7 | 3 | -2 | 24 | 3
O[C@@H]1[C@@H](O)C=C2CCN3Cc4cc5c(cc4[C@H]1C23)OCO5 (stereo partly specified) | 89* | -2 | · | -66 | 92* | 28*
Cc1n[nH]c(=S)c2nn(-c3cccc(Cl)c3)c(C)c12 | 36* | -6 | 5 | · | 67* | -4
COc1cnc(-c2ccccn2)nc1N(C)c1ccccc1 | 34* | 8 | 2 | -3 | 27* | 23*
O=c1c2ccc([N+](=O)[O-])cc2ncn1CCOc1ccc(Cl)cc1 | -2 | 1 | 7 | 1 | · | ·
Cc1cccc(NC(=O)N2CCCC2C(=O)NCc2ccccc2)c1 (stereo unspecified) | 6 | -4 | 0 | -15 | · | ·
CCCCCCCCN1C(=O)[C@H](CC(=O)N2CCCCC2)C[C@@]2(C(=O)OCC)CCCC=C12 | 2 | 28 | · | · | · | ·
O=C(Cc1ccccc1)OCn1nnc2ccccc2c1=O | 37* | 1 | 3 | -18 | 6 | 0
CCOC(=O)C1(CCCc2ccccc2)CCN(C(=O)CSC)CC1 | 6 | 0 | 1 | -24 | · | ·
CC1(C)Cc2c(sc(NC(=O)c3ccc(C(=O)c4ccccc4)cc3)c2C(N)=O)C(C)(C)N1 | 36* | 7 | 0 | -5 | -15 | 19*
COc1cc(C(O)c2nc(-c3ccc4ccccc4c3)cs2)ccc1F (stereo unspecified) | 16 | 25 | · | · | · | ·
COc1ccc(NC(=O)c2cccc(N3C(=O)C4C5CCC(C5)C4C3=O)c2)cc1 (stereo unspecified) | 10 | -4 | 1 | -8 | · | ·
CCSc1nc(N)c2c3c(sc2n1)CCC3 | 25* | 1 | -2 | -48 | 39* | -3
CC(NC(=O)CSc1cccc(C(F)(F)F)c1)c1ccccc1 (stereo unspecified) | 4 | 16 | 2 | -21 | · | ·
COc1ccc(C(=O)NCc2ccc3c(c2)cc(C)n3C)cc1OC | 45* | 10 | 1 | 30 | 8 | -1
Cc1ccc(-n2nc3c(=S)[nH]nc(C)c3c2C)cc1 | 111* | -5 | 2 | -11 | 122* | 0
Cc1sc2ncnc(Sc3ccccc3C(=O)Nc3ccc(C#N)cc3)c2c1C | 21 | -4 | 3 | -17 | · | ·
COc1cccc(N2CCN(c3nc(C)c(C)c(=O)[nH]3)CC2)c1 | 10 | -7 | 2 | -40 | · | ·
CCCCN(C(=O)/C=C/c1ccc(OCC(C)C)c(OCC)c1)c1c(N)n(CCC)c(=O)[nH]c1=O | 3 | 15 | -2 | -24 | · | ·
CC1CN(C(C)C)C(=S)N(c2ccccc2)C1=O (stereo unspecified) | 7 | 16 | · | -72 | · | ·
COc1ccccc1C(=O)NC(=S)/C=C1/N(C)c2ccccc2C1(C)C | 29* | 3 | 4 | -11 | 49* | 11*
Cc1ccc(C)c(Nc2ccc(C(=O)NCCc3ccccc3)cn2)c1 | 27* | 4 | -2 | 4 | 4 | -2
CCOc1ccc(NC(=O)CSc2nnc(C)n2Cc2ccccc2)cc1 | 1 | 5 | -4 | -2 | · | ·
CN1CCN(C2CCN(Cc3ccc(O)c4ncccc34)CC2)CC1 | 34* | 10 | · | -11 | 2 | -6
NC(N)=NS(=O)(=O)c1ccc(NC(=S)NC(=O)c2sc3ccccc3c2Cl)cc1 | 36* | -5 | 0 | -15 | 77* | -7
